According to PubChem BioAssay (Tox21):
Records with an inconclusive call do not appear. Activity calls are given as the source filed them. Calls follow the shape of the dose curve; as a rule, active = well fitted curve in the direction sought with a large enough effect in the repeat runs; inconclusive = weak or mixed curves; inactive = no such curve, though single readings can be large; an effect the other way counts as inactive or inconclusive.

Columns and labels:
[1] = Caspase-3/7 induction in HepG2 cells by small molecules, qHTS assay (AID 1346978); also: nearly all actives have a fitted effect of over 15% in size
Summary of the method: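 Caspase-3/7 induction was measured by Caspase-Glo 3/7 luminescence (30 min, room temperature) after a 17 hr compound exposure of wild-type HepG2 cells seeded at 2,000 per well and pre-incubated 5 hr.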

[2] = Caspase-3/7 induction in CHO-K1 cells by small molecules, qHTS cell viability counter screen (AID 1346979); also: nearly all actives have a fitted effect of over 35% in size
Summary of the method: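 Cells (CHO-K1, wild type) are plated at 1,500 per well and incubated 5hr. Test compounds in DMSO are then pinned in, followed by 16hr at 37C and 5% CO2. Viability is read by CellTiter-Fluor fluorescence after 1hr.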

[3] = Caspase-3/7 induction in CHO-K1 cells by small molecules, qHTS assay (AID 1346980); also: nearly all actives have a fitted effect of over 15% in size
Summary of the method: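 Luminescent Caspase-Glo 3/7 read (30min, room temperature) quantified apoptosis induction. Cells were wild-type CHO-K1, treated with compound for 17hr at 37 C and 5% CO2.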

[4] = Caspase-3/7 induction in HepG2 cells by small molecules, qHTS cell viability counter screen (AID 1346981); also: series mostly up to about 92 µM; nearly all actives have a fitted effect of over 30% in size
Summary of the method: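 Wild-type HepG2 cells (2,000/well) were allowed to settle for 5 hr at 37 C, 5% CO2, then dosed with compounds in DMSO by pin transfer. After 16 hr at 37 C, CellTiter-Fluor was added and fluorescence read 1 hr later.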

[5] = biological target: Nuclear receptor subfamily 1 group I member 2 (Homo sapiens) (UniProt O75469); experiment: Human pregnane X receptor (PXR) small molecule agonists, qHTS assay (AID 1346982); also: nearly all actives have a fitted effect of over 35% in size; also: potency is read from the fitted curve at half-maximal effect
Chain of Nuclear receptor subfamily 1 group I member 2 (Homo sapiens) (O75469 whole entry, looked up): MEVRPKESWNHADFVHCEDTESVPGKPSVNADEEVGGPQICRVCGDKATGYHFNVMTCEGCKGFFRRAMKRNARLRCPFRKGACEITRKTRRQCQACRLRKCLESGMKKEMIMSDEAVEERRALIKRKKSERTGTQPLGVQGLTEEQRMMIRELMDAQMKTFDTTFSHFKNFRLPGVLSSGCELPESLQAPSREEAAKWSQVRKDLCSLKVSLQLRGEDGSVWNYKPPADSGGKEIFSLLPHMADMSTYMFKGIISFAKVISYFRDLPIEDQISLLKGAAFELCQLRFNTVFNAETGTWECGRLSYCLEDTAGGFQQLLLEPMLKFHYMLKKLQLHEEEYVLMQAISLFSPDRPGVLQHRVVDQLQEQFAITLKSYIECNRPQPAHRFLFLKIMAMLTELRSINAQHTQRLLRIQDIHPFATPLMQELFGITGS
Summary of the method: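 PXR-Luc HepG2 cells (CYP3A4 promoter-driven luciferase) were seeded in medium with 5% charcoal-stripped FBS, left 5 hr at 37 C, then exposed to compounds in DMSO for 24 hr. Luminescence was read after ONE-Glo addition.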

[6] = biological target: Nuclear receptor subfamily 1 group I member 2 (Rattus norvegicus) (UniProt Q9R1A7); experiment: Rat pregnane X receptor (rPXR) activation by small molecules, qHTS assay (AID 1346983); details: rPXR luciferase reporter cells, One-Glo luminescence, 24 h; max activation: stronger effect = higher value; also: nearly all actives have a fitted effect of over 20% in size
Chain of Nuclear receptor subfamily 1 group I member 2 (Rattus norvegicus) (Q9R1A7 whole entry, looked up): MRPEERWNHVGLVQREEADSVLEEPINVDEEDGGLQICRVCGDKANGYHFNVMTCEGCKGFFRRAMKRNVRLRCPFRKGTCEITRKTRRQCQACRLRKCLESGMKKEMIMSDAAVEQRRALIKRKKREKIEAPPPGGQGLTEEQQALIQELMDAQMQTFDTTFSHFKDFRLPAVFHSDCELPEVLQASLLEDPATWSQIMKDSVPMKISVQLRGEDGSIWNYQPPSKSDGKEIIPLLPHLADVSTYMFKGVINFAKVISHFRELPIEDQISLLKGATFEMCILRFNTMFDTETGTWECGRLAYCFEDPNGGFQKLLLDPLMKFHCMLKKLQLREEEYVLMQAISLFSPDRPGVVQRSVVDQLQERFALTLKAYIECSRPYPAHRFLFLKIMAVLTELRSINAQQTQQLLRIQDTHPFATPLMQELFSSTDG
Summary of the method: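 Luminescent readout (One-Glo luciferase, 30 min room temperature) followed 24 hr compound treatment at 37 C of rPXR cells plated 2,000 per well and preincubated 5hr; qHTS format with compounds delivered in DMSO.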

[7] = biological target: Nuclear receptor subfamily 1 group I member 2 (Homo sapiens) (UniProt O75469); experiment: CYP3A4 induction through human pregnane X receptor (PXR) by small molecules, qHTS assay (AID 1346984); also: nearly all actives have a fitted effect of over 40% in size
Summary of the method: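 DPX-2 cells (HepG2 co-transfected with PXR and CYP3A4 promoter-luciferase) treated with compounds 24 h at 37C; luciferin-IPA CYP3A4 substrate 3uM final added for 3 h, then One-Glo; luminescence read. qHTS format.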

[8] = biological target: Nuclear receptor subfamily 1 group I member 2 (Homo sapiens) (UniProt O75469); experiment: Human pregnane X receptor (PXR) activation by small molecules, qHTS assay (AID 1346985); also: nearly all actives have a fitted effect of over 40% in size
Summary of the method: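 DPX-2 cells (HepG2 co-transfected with a PXR response element and a CYP3A4-promoter luciferase construct) were seeded at 2,000 per well, rested 5 hr at 37C, then exposed to DMSO-dissolved compounds for 24 hr. Activation was read as luciferase luminescence.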

[9] = biological target: Cytochrome P450 2D6 (Homo sapiens) (UniProt P10635); experiment: Cytochrome P450 Family 2 Subfamily D Member 6 (CYP2D6) small molecule antagonists: luciferase reporter qHTS assay (AID 1671196); also: nearly all actives have a fitted effect of over 50% in size; also: potency is read from the fitted curve at half-maximal effect; as to activity change, negative = inhibition: series mostly up to about 120 µM
Chain of Cytochrome P450 2D6 (Homo sapiens) (P10635 whole entry, looked up): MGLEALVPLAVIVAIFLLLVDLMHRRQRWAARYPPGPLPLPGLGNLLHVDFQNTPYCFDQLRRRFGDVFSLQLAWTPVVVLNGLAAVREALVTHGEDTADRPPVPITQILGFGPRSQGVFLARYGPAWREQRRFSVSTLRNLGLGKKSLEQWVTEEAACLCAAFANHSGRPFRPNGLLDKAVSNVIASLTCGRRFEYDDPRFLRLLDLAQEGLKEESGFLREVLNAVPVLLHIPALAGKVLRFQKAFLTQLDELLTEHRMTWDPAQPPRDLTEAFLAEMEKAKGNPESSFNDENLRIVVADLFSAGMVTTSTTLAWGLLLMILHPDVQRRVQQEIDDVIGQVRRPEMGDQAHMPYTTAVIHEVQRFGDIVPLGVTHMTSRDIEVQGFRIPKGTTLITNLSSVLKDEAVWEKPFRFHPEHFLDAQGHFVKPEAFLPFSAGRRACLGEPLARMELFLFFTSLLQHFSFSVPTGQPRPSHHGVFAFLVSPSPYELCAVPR
Summary of the method: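 CYP2D6 enzyme–substrate mix was held with compound for 10 min at room temperature, then NADPH regeneration solution was added and the reaction ran 1 h at room temperature. Luciferin product was detected by luminescence after 20 min with detection reagent.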

[10] = biological target: Cytochrome P450 2C9 (Homo sapiens) (UniProt P11712); experiment: Cytochrome P450 Family 2 Subfamily C Member 9 (CYP2C9) small molecule antagonists: luciferase reporter qHTS assay (AID 1671198); also: nearly all actives have a fitted effect of over 50% in size; also: potency is read from the fitted curve at half-maximal effect; as to activity change, negative = inhibition: series mostly up to about 120 µM
Chain of Cytochrome P450 2C9 (Homo sapiens) (P11712 whole entry, looked up): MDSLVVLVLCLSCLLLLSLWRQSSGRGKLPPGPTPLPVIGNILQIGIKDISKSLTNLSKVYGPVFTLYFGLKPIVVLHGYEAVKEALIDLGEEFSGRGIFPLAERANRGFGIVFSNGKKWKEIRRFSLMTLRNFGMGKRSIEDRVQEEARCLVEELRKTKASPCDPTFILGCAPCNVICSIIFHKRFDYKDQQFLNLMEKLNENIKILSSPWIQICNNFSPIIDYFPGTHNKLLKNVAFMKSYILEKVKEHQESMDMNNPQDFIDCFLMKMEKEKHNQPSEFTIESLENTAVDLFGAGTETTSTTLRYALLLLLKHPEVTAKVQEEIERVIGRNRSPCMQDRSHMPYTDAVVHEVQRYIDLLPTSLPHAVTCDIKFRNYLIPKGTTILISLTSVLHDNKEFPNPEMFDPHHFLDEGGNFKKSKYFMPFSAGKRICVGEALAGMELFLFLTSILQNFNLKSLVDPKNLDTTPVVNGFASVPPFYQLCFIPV
Summary of the method: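 Enzyme-substrate mix preincubated with compound 10 min at room temperature; reaction started with NADPH regeneration solution, 1 h 37C. Luminescent luciferin product read after 20 min detection reagent.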

[11] = biological target: Cytochrome P450 1A2 (Homo sapiens) (UniProt P05177); experiment: Cytochrome P450 Family 1 Subfamily A Member 2 (CYP1A2) small molecule antagonists: luciferase reporter qHTS assay (AID 1671199); also: nearly all actives have a fitted effect of over 50% in size; also: potency is read from the fitted curve at half-maximal effect; as to activity change, negative = inhibition: series mostly up to about 120 µM
Chain of Cytochrome P450 1A2 (Homo sapiens) (P05177 whole entry, looked up): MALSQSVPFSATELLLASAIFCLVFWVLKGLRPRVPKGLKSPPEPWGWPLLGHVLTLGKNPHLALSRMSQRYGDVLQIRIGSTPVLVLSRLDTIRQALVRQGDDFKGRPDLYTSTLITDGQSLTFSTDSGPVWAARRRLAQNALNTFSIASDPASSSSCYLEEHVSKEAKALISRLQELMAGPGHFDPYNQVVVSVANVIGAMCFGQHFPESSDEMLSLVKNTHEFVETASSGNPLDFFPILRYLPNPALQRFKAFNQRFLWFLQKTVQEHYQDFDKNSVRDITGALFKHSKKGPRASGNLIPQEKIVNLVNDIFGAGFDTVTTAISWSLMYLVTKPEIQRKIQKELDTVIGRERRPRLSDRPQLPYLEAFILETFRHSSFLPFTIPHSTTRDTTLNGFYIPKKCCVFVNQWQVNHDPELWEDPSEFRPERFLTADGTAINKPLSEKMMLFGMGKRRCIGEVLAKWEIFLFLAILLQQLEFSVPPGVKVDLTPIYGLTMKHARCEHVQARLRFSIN
Summary of the method: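 Human CYP1A2 activity measured with a P450-Glo proluciferin substrate; compounds in DMSO preincubated 10 min at room temperature with enzyme-substrate mix, then NADPH regeneration system added for 1 h. Luciferin detection reagent, 20 min, luminescence read.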

[12] = biological target: Voltage-gated inwardly rectifying potassium channel KCNH2 (Homo sapiens) (UniProt Q12809); experiment: Human Ether-a-go-go-Related Gene (hERG) channel small molecule antagonists: fluorescence cell-based qHTS assay (AID 1671200);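 also: hERG-expressing U2OS cells given a thallium stimulus after FluxOR II dye loading; series mostly up to about 77 µM; nearly all actives have a fitted effect of over 50% in size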
Chain of Voltage-gated inwardly rectifying potassium channel KCNH2 (Homo sapiens) (Q12809 whole entry, looked up): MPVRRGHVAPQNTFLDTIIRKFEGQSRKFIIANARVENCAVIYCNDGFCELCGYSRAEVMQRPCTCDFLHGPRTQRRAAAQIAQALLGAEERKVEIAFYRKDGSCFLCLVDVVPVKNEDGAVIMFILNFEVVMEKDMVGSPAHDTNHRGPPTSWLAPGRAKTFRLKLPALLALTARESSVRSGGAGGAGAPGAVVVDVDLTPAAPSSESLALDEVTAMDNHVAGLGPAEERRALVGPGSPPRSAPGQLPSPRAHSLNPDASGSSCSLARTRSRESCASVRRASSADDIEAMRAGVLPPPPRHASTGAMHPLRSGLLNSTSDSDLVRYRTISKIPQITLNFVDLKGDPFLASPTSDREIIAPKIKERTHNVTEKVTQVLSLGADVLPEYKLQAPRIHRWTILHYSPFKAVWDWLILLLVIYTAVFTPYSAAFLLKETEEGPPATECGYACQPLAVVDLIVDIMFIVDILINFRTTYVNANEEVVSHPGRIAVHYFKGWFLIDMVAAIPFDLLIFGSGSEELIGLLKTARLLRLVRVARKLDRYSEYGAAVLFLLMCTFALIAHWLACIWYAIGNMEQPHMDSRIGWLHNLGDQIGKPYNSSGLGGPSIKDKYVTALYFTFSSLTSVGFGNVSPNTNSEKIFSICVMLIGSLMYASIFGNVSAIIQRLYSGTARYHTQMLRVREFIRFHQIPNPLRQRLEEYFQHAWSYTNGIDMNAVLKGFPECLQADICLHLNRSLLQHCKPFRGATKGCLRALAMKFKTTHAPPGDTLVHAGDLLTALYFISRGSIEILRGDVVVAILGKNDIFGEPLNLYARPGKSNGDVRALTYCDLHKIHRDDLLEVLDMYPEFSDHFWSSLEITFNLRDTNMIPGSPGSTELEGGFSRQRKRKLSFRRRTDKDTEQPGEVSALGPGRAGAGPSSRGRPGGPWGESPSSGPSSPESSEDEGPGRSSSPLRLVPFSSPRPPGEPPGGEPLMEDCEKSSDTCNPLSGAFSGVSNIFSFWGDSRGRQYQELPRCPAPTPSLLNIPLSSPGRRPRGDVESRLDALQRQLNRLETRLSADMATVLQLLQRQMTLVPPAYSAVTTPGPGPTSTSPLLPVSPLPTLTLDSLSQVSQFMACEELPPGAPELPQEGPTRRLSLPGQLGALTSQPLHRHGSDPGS
Summary of the method: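 Channel function was assessed by thallium flux. Cells seeded the previous day and kept at 37 C took up FluxOR II dye over 1 h in the dark at room temperature, then sat another 10 min before stimulation.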

[13] = biological target: Cytochrome P450 3A4 (Homo sapiens) (UniProt P08684); experiment: Cytochrome P450 Family 3 Subfamily A Member 4 (CYP3A4) small molecule antagonists: luciferase reporter qHTS assay (AID 1671201); also: nearly all actives have a fitted effect of over 50% in size; also: potency is read from the fitted curve at half-maximal effect; as to activity change, negative = inhibition: series mostly up to about 120 µM
Chain of Cytochrome P450 3A4 (Homo sapiens) (P08684 whole entry, looked up): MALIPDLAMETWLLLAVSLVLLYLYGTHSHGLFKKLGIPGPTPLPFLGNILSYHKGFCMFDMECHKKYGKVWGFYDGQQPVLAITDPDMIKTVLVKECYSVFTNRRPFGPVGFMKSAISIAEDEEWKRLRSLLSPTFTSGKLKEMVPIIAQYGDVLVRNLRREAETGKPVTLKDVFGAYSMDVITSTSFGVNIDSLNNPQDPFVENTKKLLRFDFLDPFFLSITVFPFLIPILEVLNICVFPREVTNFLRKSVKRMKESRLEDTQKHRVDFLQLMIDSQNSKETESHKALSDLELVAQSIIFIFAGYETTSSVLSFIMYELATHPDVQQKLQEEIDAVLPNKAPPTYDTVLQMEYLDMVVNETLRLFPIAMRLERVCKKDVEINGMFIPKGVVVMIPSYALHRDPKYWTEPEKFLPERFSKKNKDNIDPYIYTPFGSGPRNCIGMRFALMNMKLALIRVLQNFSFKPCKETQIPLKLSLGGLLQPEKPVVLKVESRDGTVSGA
Summary of the method: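 Compounds in DMSO were pin-transferred onto CYP3A4 enzyme-substrate mix and held 10 min at room temperature. NADPH regenerating solution started the reaction for 1 h; luciferin detection reagent stopped it, and luminescence was read after 20 min.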

[14] = biological target: Cytochrome P450 2C19 (Homo sapiens) (UniProt P33261); experiment: Cytochrome P450 Family 2 Subfamily C Member 19 (CYP2C19) small molecule antagonists: luciferase reporter qHTS assay (AID 1671197); also: nearly all actives have a fitted effect of over 65% in size; also: potency is read from the fitted curve at half-maximal effect; as to activity change, negative = inhibition: series mostly up to about 120 µM
Chain of Cytochrome P450 2C19 (Homo sapiens) (P33261 whole entry, looked up): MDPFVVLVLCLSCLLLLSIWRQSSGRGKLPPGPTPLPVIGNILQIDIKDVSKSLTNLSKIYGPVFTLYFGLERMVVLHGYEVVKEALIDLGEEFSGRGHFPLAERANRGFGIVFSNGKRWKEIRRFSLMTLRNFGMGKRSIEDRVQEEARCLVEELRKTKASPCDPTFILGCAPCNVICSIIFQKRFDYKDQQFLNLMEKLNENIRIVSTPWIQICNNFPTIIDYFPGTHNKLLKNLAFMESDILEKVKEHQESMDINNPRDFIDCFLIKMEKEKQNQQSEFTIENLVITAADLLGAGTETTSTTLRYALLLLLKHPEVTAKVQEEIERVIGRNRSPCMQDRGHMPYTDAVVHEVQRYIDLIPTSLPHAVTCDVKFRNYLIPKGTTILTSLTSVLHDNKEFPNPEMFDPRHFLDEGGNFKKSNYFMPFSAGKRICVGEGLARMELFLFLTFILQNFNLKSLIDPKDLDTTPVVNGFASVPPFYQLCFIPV
Summary of the method: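 Inhibition of CYP2C19 was scored from loss of luminescence in a P450-Glo proluciferin substrate assay, NADPH-started and run 1 h at 37C, with ketoconazole as positive control.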
% is scaled to controls: 0 for no effect and ±100 for the full control effect.

O=C(O)CCC(=O)c1ccc(-c2ccccc2)cc1
inactive: Potency [1] | Potency [2] | outcome [3] | Potency [4] | Potency [5] | max activation [6] 11.9% | Potency [7] | Potency [8] | Potency [9] | Potency [10] | Potency [11] | Potency [12] | Potency [13]

CCN(CC)C(=O)N1CCN(C)CC1
inactive: Potency [1] | Potency [2] | outcome [3] | Potency [4] | Potency [5] | max activation [6] -2.03% | Potency [7] | Potency [8] | Potency [9] | Potency [14] | Potency [12]

CC(O)Cn1cnc2c1c(=O)n(C)c(=O)n2C (stereo not given)
inactive: Potency [1] | Potency [2] | outcome [3] | Potency [4]

CC(C)(C(=O)c1cccnc1)c1cccnc1
inactive: Potency [1] | Potency [2] | outcome [3] | Potency [4] | Potency [5] | max activation [6] -1.51% | Potency [7] | Potency [8] | Potency [14] | Potency [11] | Potency [12]
active: Potency [13] 0.389 µM

COc1cc(NC(C)CCCN)c2ncccc2c1 (stereo not given)
inactive: Potency [1] | Potency [2] | outcome [3] | Potency [4] | Potency [5] | max activation [6] -6.86% | Potency [8] | Potency [12]

CCOC(=O)c1c(N)sc2c1CCN(Cc1ccccc1)C2
active: Potency [9] 0.0219 µM | Potency [14] 0.871 µM | Potency [11] 15.5 µM
inactive: Potency [1] | Potency [2] | outcome [3] | Potency [4] | Potency [5] | max activation [6] -1.17% | Potency [7] | Potency [8]

CNc1c2c(nn1C)CCCC2
inactive: Potency [1] | Potency [2] | outcome [3] | Potency [4] | Potency [5] | max activation [6] -2.75% | Potency [7] | Potency [8] | Potency [9] | Potency [14] | Potency [10] | Potency [11] | Potency [12] | Potency [13]

CCOC(=O)Oc1ccc(CCNC(=O)[C@H](CCSC)NC(C)=O)cc1OC(=O)OCC
inactive: Potency [1] | Potency [2] | outcome [3] | Potency [4] | Potency [5] | Potency [9] | Potency [14] | Potency [11] | Potency [12]
active: Potency [10] 17.4 µM

CC(C)(C)NCC(O)COc1cccc2c1C[C@H](O)[C@H](O)C2 (stereo not given in full)
inactive: Potency [1] | Potency [2] | outcome [3] | Potency [4] | Potency [5] | max activation [6] -1.94% | Potency [7] | Potency [8] | Potency [9] | Potency [14] | Potency [12]

O=C(NC(Cc1cc(=O)[nH]c2ccccc12)C(=O)O)c1ccc(Cl)cc1 (stereo not given)
inactive: Potency [1] | Potency [2] | outcome [3] | Potency [4] | Potency [5] | max activation [6] -0.429% | Potency [7] | Potency [8] | Potency [9] | Potency [14] | Potency [10] | Potency [11]

CC[C@@H](CO)NCCN[C@@H](CC)CO
inactive: Potency [1] | Potency [2] | outcome [3] | Potency [4] | Potency [5] | max activation [6] 2.2% | Potency [7] | Potency [8] | Potency [9] | Potency [14] | Potency [10] | Potency [11]

CCCCCCCCCCCCCCCCCC(=O)OCC(CC)CCCC (stereo not given)
inactive: Potency [1] | Potency [2] | outcome [3] | Potency [4] | Potency [5] | Potency [9] | Potency [14] | Potency [10]

CCOCCC(=O)OCC
inactive: Potency [1] | Potency [2] | outcome [3] | Potency [4] | Potency [5] | Potency [9] | Potency [14] | Potency [10]

Cc1ccccc1S(N)(=O)=O
inactive: Potency [1] | Potency [2] | outcome [3] | Potency [4] | Potency [5] | Potency [9] | Potency [14] | Potency [10]

Cc1c[nH]c2ccccc12
active: Potency [11] 14.4 µM
inactive: Potency [1] | Potency [2] | outcome [3] | Potency [4] | Potency [5] | max activation [6] -6.59% | Potency [7] | Potency [8] | Potency [9] | Potency [14] | Potency [10] | Potency [12] | Potency [13]

Nc1ccc(S(=O)(=O)NCc2ccccc2)cc1
active: Potency [14] 2.19 µM
inactive: Potency [1] | Potency [2] | outcome [3] | Potency [4] | Potency [5] | max activation [6] -1.8% | Potency [7] | Potency [8] | Potency [9] | Potency [10] | Potency [11] | Potency [12]

CC(=O)Oc1cccc(O)c1
inactive: Potency [1] | Potency [2] | outcome [3] | Potency [4] | Potency [5] | max activation [6] -5.99% | Potency [7] | Potency [8] | Potency [9] | Potency [14] | Potency [10]

CC[C@H]1OC(=O)[C@H](C)[C@@H](O[C@H]2C[C@@](C)(OC)[C@@H](O)[C@H](C)O2)[C@H](C)[C@@H](O[C@@H]2O[C@H](C)C[C@H](N(C)C)[C@H]2O)[C@](C)(O)C[C@@H](C)CN(C)[C@H](C)[C@@H](O)[C@]1(C)O
inactive: Potency [1] | Potency [2] | outcome [3] | Potency [4] | Potency [5] | Potency [8] | Potency [9] | Potency [14] | Potency [10] | Potency [11] | Potency [12]

CCCCCCCCCCCCCOC(=O)CCSCCC(=O)OCCCCCCCCCCCCC
inactive: caspase activation [1] 0.0624% [at 19 µM] | activity change, negative = cytotoxicity [2] 0.0364% [at 19 µM] | caspase-3/7 activation [3] 0.789% [at 19 µM] | activity change, negative = cytotoxicity [4] 6.29% [at 19 µM] | activation [5] 3.58% [at 19 µM] | activity change, negative = inhibition [9] -6.54% [at 23.6 µM]
active: Potency [14] 10.6 µM

C1CCCCC1
inactive: Potency [1] | Potency [2] | outcome [3] | Potency [4] | Potency [5] | Potency [9] | Potency [14] | Potency [10] | Potency [11]

CC(C)(C)CCCCCCOC(=O)c1ccccc1C(=O)OCCCCCCC(C)(C)C
inactive: Potency [1] | Potency [2] | outcome [3] | Potency [4] | Potency [9] | Potency [11] | Potency [12]
active: Potency [5] 61.2 µM
